Among the data in PubChem BioAssay AID2540 (Sanford-Burnham Center for Chemical Genomics, 2010) are inhibition values, retold here.

Structures are written as SMILES. Out of some 330,000 compounds screened, about 4,100 (1.2%) were called active. The sample as a whole holds a higher share of actives than the screen did. Values without a mark were called inactive. Rule as the data show it: active = inhibition above about 50%; inactive = the rest.

The target of this assay is Sentrin-specific protease 8 (Homo sapiens) (UniProt Q96LD8). Put plainly: SENP8 protease inhibitors, primary screen, biochemical, luminescence (AID 2540). The conditions noted are these: purified SENP8, Z-RLRGG-aminoluciferin cleavage, at 10 µM, stronger effect = higher value.
Chain of Sentrin-specific protease 8 (Homo sapiens) (Q96LD8 whole entry, looked up): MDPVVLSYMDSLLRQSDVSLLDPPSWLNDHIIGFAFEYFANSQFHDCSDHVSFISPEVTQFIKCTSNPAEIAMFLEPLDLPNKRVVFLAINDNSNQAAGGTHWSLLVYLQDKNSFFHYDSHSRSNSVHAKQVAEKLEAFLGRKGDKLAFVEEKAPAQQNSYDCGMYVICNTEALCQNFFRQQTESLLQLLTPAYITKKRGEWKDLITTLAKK
With `CCN(C(=O)CSc1nnc(-c2ccncc2)o1)c1ccccc1`, the inhibition (as a rule, the drop in the measured response relative to a control, in per cent) was -5.88%.

Turning to `c1ccc(-n2nc3ccccc3n2)cc1`, the inhibition was -19.2%.

As for `CN(Cc1c(F)cccc1Cl)C(=O)CNC(=O)c1ccc2c(c1)OCO2`, the inhibition is -2.64%.

Regarding `COc1cccc2sc(Nc3nc(C)c(C(C)=O)s3)nc12`, the inhibition is 66.7% (active).

Take `Cc1ccc(-c2nc(CSCC(=O)NC3CCN(Cc4ccccc4)CC3)c(C)o2)cc1`: the inhibition is -1.87%.

For `Cc1ccccc1Nc1nc(-c2cccnc2)cs1`, the inhibition was 44%.

In the case of `Cc1oc(-c2cccc(Cl)c2)[n+]([O-])c1C`, the inhibition was -7.45%.

In the case of `Brc1ccc2nc(N3CCCC3)sc2c1`, the inhibition is 85.2% (active).

Regarding `Cc1c(CC(=O)NCC(=O)NCC(=O)O)c(=O)oc2cc3oc4c(c3cc12)CCCC4`, the inhibition was -13.4%.

As for `Cc1ccc(N(C(=O)c2ccc(S(=O)(=O)N(C)C)cc2)C2C=CS(=O)(=O)C2)cc1` (stereo unspecified), the inhibition is -5.23%.

As to `CC(C)c1c(C(=O)N/N=C/c2ccc(-c3ccccc3)cc2)nnn1-c1nonc1N`, the inhibition was 9.04%.

Take `c1ccc(-c2noc(-c3cccs3)n2)nc1`: the inhibition was 88.9% (active).

Take `CN1C(=O)CC(c2ccccc2)C1=O` (stereo unspecified): the inhibition is 1.07%.

For the compound `O=C(/C=C/NCc1ccc(F)cc1)c1ccccc1`, the inhibition is -2.04%.

As to `COc1ccc2oc(-c3cccc(NC(=O)CSc4ccc(Cl)cc4)c3)nc2c1`, the inhibition was -5.16%.

Take `Cc1ccc(CNC(=O)[C@@H](NC(=O)Cc2ccccc2)C(C)C)cc1`: the inhibition is 2.25%.

As to `Cc1ccc(-c2cn3cc(C)ccc3n2)cc1`, the inhibition is 84.7% (active).

Turning to `O=C(CCc1nc2ccccc2c(=O)[nH]1)OCC(=O)c1cccc(Cl)c1`, the inhibition is -5.04%.

As to `CCOC(=O)/C(=C\c1ccc([N+](=O)[O-])cc1)C(=O)c1cc(C(C)=O)c(Nc2ccccc2)s1`, the inhibition was 6.19%.

Take `Cc1cccc(NC(=O)Cc2ccc(Br)cc2)n1`: the inhibition is -12.8%.

`CC(NC(=O)Nc1ccccc1)C(c1cccs1)N1CCN(c2ccccc2)CC1` (stereo unspecified): the inhibition is -7.79%.

For the compound `CCC(C)Cn1c(O)cc2nn(-c3nc4ccccc4s3)c(=O)c-2c1C` (stereo unspecified), the inhibition was 48%.

As to `Cc1cccc(NC(=O)c2cc(N3C(=O)CCC3=O)ccc2Cl)n1`, the inhibition was -1.19%.

As to `COC(=O)[C@@H](NC(=O)NCc1cccc(OC)c1)C(C)C`, the inhibition is 0.612%.

As for `CCOc1ccc(C(O)Cc2nc3ccccc3n2C)cc1` (stereo unspecified), the inhibition is 1.07%.

Consider `CC(=O)c1cnc(SCC(=O)O)nc1C`, for which the inhibition was 6.9%.

For the compound `CCC(C)c1ccc(NC(=S)N2CCCC2)cc1` (stereo unspecified), the inhibition was -3.49%.

Regarding `CN(CC(=O)Nc1ccc(Cl)cc1)CC(=O)Nc1cccc2ccccc12`, the inhibition is -2.39%.

Consider `COc1ccc(C(=O)O/N=C(\N)c2ccccn2)cc1[N+](=O)[O-]`, for which the inhibition was -12%.

`Cc1ccc(Nc2ncnc3c2cnn3C)c(C)c1`: the inhibition was 0.699%.

As to `CCCCC(CC)C(=O)Nc1ccc(Cl)cn1` (stereo unspecified), the inhibition is 7.93%.

On to `Cc1nc(NC(=O)c2ccc3c(c2)OCCO3)ccc1Br`, for which the inhibition was 74.8% (active).

With `CCN1CCN(c2cc3nc(C)n(Cc4ccccc4)c(=O)c3cc2NC(=O)c2ccccc2F)CC1`, the inhibition was -6.48%.

`O=C(O)/C=C/C(=O)NNc1ccc([N+](=O)[O-])cc1`: the inhibition was 69.3% (active).

`CC12CCC(C(=O)N(CCC#N)CCC#N)(CC1=O)C2(C)C` (stereo unspecified): the inhibition is -1.58%.

As for `Cc1ccc(CCCOC(=O)C[N+]2(C)CCCCC2)cc1`, the inhibition was 7.71%.

As to `COC(=O)c1ccc(NCC(=O)c2ccccc2)cc1`, the inhibition is 92.3% (active).

For `CCc1ccc2oc(-c3ccc(N)cc3)nc2c1`, the inhibition is 89.6% (active).

`Cc1ccc(C(=O)NNC(=O)c2ccc3c(c2)OCCO3)cc1`: the inhibition was 5.52%.

With `Cc1cc(/C=N/NC(N)=O)c(C)n1C1CCCCC1`, the inhibition was -15.2%.

For the compound `N#Cc1cc([N+](=O)[O-])ccc1NC(=O)COC(=O)c1cnccn1`, the inhibition was -2.92%.

Turning to `CC(=O)Nc1ccc(S(=O)(=O)N2CCn3cccc3C2C)cc1` (stereo unspecified), the inhibition is -4.04%.

Take `CC(C(=O)N1CCOCC1)N1c2cccc3cccc(c23)S1(=O)=O` (stereo unspecified): the inhibition was 3.41%.

`Clc1ccc(Nc2nc(-c3cccs3)cs2)nc1`: the inhibition was 10.9%.

As for `COC(=O)c1ccc(C)c(NC(=O)C2CC(=O)N(C3CCCC(C)C3C)C2)c1` (stereo unspecified), the inhibition is -6.55%.

`CCC1(CC)NC(=O)N(Cc2nc3ccccc3s2)C1=O`: the inhibition is -5%.

As for `Cn1cc(-c2ccccc2)cc(C#N)c1=O`, the inhibition is 3.36%.

For `CC(C)(C)OC(=O)C[C@@H]1C/C=C\C[C@H](CC(=O)N[C@@H](CO)Cc2ccccc2)C(=O)N[C@H](Cc2ccccc2)COC1=O`, the inhibition is -7.09%.

Turning to `Oc1c(C=Nc2cccc3nsnc23)ccc2ccccc12`, the inhibition was 75.8% (active).

In the case of `COc1ccccc1CNC(=O)CSc1nc(=O)n(Cc2ccncc2)c2c1CCC2`, the inhibition was -3.51%.

`Cc1ccccc1-n1nnc2c(=O)oc3ccccc3c21`: the inhibition is -6.33%.

Take `COc1ccc(/C=C2\CCc3ccccc3C2=O)c(OC)c1OC`: the inhibition is -6.3%.

For `CC(C)CN(Cc1c(O)ccc2c(=O)c(-c3ccccc3)coc12)CC(C)C`, the inhibition is -6.97%.

Take `Nc1nc(NCc2ccccc2)n(-c2ccccc2)n1`: the inhibition was 4.17%.

Take `Cc1ccsc1C(=O)N/N=C/c1ccc([N+](=O)[O-])cc1`: the inhibition is 73.3% (active).

For the compound `CCc1cc(CNC(=O)CC2C(=O)NCCN2CC2CCCCC2)on1` (stereo unspecified), the inhibition was -2.78%.

`CC1=NN(C(N)=S)C(=O)C1N=Nc1cc(Cl)ccc1Cl` (stereo unspecified): the inhibition was 70.4% (active).

As to `NC(=O)[C@H]1CC2(CC(c3cccc(NC(=O)[C@H]4CCC(=O)N4)c3)=NO2)CN1C(=O)c1ccccc1C(=O)c1ccccc1` (stereo partly specified), the inhibition is 2.84%.

Consider `O=C(OC1CCOC1=O)c1ccc(-c2nc3ccccc3s2)s1` (stereo unspecified), for which the inhibition was 93.9% (active).

On to `Cc1ccc(-c2cn(S(=O)(=O)c3cccc([N+](=O)[O-])c3)nc2N)cc1`, for which the inhibition is -7.7%.

As to `N#C/C(=C\c1cccnc1)C(=O)Nc1ccc(SC(F)F)cc1`, the inhibition was 7.81%.
